# Tau fluor counter = Counterscreen qHTS for Inhibitors of Tau Fibril Formation, Fluorescence Polarization | tau K18 P301L Alexa594 fluorescence, heparin fibrillization | Potency, µM (highest dose often 57.7 µM), inactives show at the highest dose activity change, negative = decrease | 0.93% of 280,000 active; also: potency is read from the fitted curve at half-maximal effect; nearly all actives have a fitted effect of over 55% in size
#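 Human tau K18 P301L (15 uM unlabeled, 0.24 uM Alexa 594-labeled) in 100 mM sodium acetate pH 7 with 20 uM heparin, 6 hr at 37 C. ThT 30 uM added, 1 hr ambient; Alexa 594 FP and total fluorescence read at 555/632 nm.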
# PNC inhibitor = High Content Assay for Compounds that inhibit the Assembly of the Perinucleolar Compartment | PC3M PTB-GFP, PNC prevalence imaging, 16 h; active compounds read low | activity change (PNC), negative = inhibition, % at 10 µM | 3.1% of 140,000 active;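 active = readout at or below -70, meaning at least 70% loss of cells showing the perinucleolar compartment, a nuclear body marking cancer cells; inconclusive = readout between -30 and a set limit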;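 also: plate controls were DMSO wells for no effect and camptothecin positive control wells for full effect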
#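 PC3M cells stably expressing PTB-GFP, 750–1000 cells/well, treated 16 h at 37 °C with compound (23 nl of library stock), in duplicate. After paraformaldehyde fixation and Hoechst stain, imaged at 20x; PNC prevalence scored by image analysis.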
# NPSR antag = qHTS Assay for Antagonists of the Neuropeptide S Receptor: cAMP Signal Transduction; 1% of 220,000 active; Potency, µM (titrated, usually from 38.3 µM), inactives show at the highest dose activity change, negative = inhibition, usual class: inhibitors; CHO-NPSR cells, cAMP TR-FRET, antagonist mode; also: potency is read from the fitted curve at half-maximal effect; nearly all actives have a fitted effect of over 50% in size
# Target sequence (Q6W5P4 whole entry, looked up): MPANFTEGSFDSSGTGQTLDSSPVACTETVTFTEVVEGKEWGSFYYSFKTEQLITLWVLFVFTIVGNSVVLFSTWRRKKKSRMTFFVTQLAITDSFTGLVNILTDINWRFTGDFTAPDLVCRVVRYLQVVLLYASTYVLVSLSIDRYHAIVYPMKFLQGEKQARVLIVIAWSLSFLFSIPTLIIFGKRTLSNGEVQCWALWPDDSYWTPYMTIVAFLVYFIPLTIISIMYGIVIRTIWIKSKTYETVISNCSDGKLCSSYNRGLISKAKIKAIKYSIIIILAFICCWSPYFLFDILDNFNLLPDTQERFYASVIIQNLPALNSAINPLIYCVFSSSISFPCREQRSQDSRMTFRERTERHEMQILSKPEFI
# JMJD2E inh = qHTS Assay for Inhibitors of Human Jumonji Domain Containing 2E (JMJD2E) | Potency, µM (top dose mostly 57.1 µM), without a hit: top-dose activity change, negative = inhibition, actives largely listed as inhibitors | JMJD2E catalytic domain, FDH-coupled NADH fluorescence (FDH is formaldehyde dehydrogenase) | Lysine-specific demethylase 4E (Homo sapiens), B2RXH2 | 1.6% of 230,000 active; active = well fitted inhibition curve with a large enough effect, not every such curve was filed as active; inconclusive = small, poorly fitted or top-dose-only effect, or another doubt; inactive = no such curve, though single readings can be large or run the other way;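 also: potency is read from the fitted curve at half-maximal effect; 0% = wells with enzyme and -100% = buffer wells without enzyme; nearly all actives have a fitted effect of over 50% in size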
# Tau fibril FP = qHTS for Inhibitors of Tau Fibril Formation, Fluorescence Polarization | Potency, µM (series often up to 57.7 µM), inactives show top-dose activity, negative = inhibition, hits mostly inhibitors | 0.39% of 280,000 active | Microtubule-associated protein tau (Homo sapiens), P10636 | K18 P301L tau heparin fibrillization, Alexa594 FP, 6 h; also: potency is read from the fitted curve at half-maximal effect; nearly all actives have a fitted effect of over 55% in size
# Target sequence (P10636 561-689 P618L limits assumed): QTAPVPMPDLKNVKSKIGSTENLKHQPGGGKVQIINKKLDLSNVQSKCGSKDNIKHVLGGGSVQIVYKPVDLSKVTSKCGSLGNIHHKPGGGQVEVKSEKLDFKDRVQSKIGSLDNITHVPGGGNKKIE
#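 FP of Alexa 594-tau after heparin (20 uM) induction. Substrate: human K18 P301L, 15 uM unlabeled, 0.24 uM labeled. Buffer 100 mM sodium acetate pH 7. 6 hr, 37 C.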
# Tau ThT inhib = qHTS for Inhibitors of Tau Fibril Formation, Thioflavin T Binding. recombinant tau K18 P301L (four-repeat tau fragment), heparin-induced fibrillization, ThT fluorescence. Potency, µM (doses to about 57.4 µM), inactives show top-dose activity, negative = inhibition, hits mostly inhibitors. 2.1% of 270,000 active; also: potency is read from the fitted curve at half-maximal effect; nearly all actives have a fitted effect of over 55% in size
#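 In this qHTS, human K18 P301L tau is incubated with compound and heparin for 6 hr at 37 C, and Thioflavin T fluorescence then reports fibril load.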
# * hit, by the source's call; ? = inconclusive; / = not tested or not shown; [ ] = another dose, or the depositor's remark. A selection: hits, their analogues and other compounds. The true share with any hit is near 5.1%. Unless noted, calls follow the shape of the dose curve; as a rule, active = well fitted curve in the direction sought with a large enough effect; inconclusive = small, poorly fitted or top-dose-only effect, or another doubt; inactive = no such curve, though single readings can be large; an effect the other way counts as inactive or inconclusive. Unless noted, % is scaled to controls: 0 for no effect and ±100 for the full control effect.
SMILES,Tau fluor counter,PNC inhibitor,NPSR antag,JMJD2E inh,Tau fibril FP,Tau ThT inhib
O=C(Cc1cnn(-c2ccccc2)c1)c1ccc(O)c(O)c1O,?,59,-10%[46.1 µM],13µM*,?,14µM*
COC(=O)C(C)n1nnc2sc(-c3ccccc3)cc2c1=O (stereo not given),-19%,/,8%,?,5%,?
CCOC(=O)C1=C(C)NC2=C(C(=O)c3ccccc32)C1c1cccnc1 (stereo not given),-9%,-18,-7%[46.1 µM],2%,6%,?
CCCC(Oc1ccc(Br)cc1)c1nc2c3cc(OC)c(OC)cc3nc(=S)n2[nH]1 (stereo not given),16µM*[quencher],/,-45%,-6%,?,-6%
CC(C)Oc1ccc(CNC(=O)C2CCN(C(=O)N3CC(C)Oc4ccccc43)CC2)cc1 (stereo not given),-9%,/,/,/,-5%,-3%
COc1cc(NC(=S)N2CCN(CCO)CC2)c(OC)cc1Cl,6%,/,17%,-2%,-1%,-3%
Oc1ccc(Cl)cc1C1=NNC(c2cccs2)C1 (stereo not given),?,/,-1%[7.67 µM],?,-13%,?
O=C(NCC(c1ccccc1)c1ccccc1)c1nn(-c2ccccc2Cl)nc1CO,-17%,/,/,/,6%,-7%
Cc1nn(C(=O)c2ccccc2)c(C)c1Sc1ccc(Cl)cc1,-6%,/,/,/,-5%,-11%
Cc1nn(C)c(Sc2ccccc2N)c1[N+](=O)[O-],-18%,/,1%,?,?,32µM*
CC(C)(C)c1ccc(NC(=O)CSc2nnc(-c3n[nH]c4ccccc34)o2)cc1,?,4,-30%,6%,32µM*,-8%
COc1ccc(/C=C/C(=O)CC(=O)/C=C/c2cccc(O)c2OC)cc1O,8.9µM*[quencher],/,/,/,-9%,1.3µM*
COc1ccccc1C(=O)NC(=O)CSc1cccc[n+]1[O-],-8%,/,3%,-13%,-12%,-7%
Cc1ccc(-c2nc(N)sc2-c2ccc(C)cc2)cc1,14µM*[quencher],/,?,?,-14%,?
COc1ccc(NC(=O)Nc2ccc(N(C)C)cc2)cc1,?,35,-2%[46.1 µM],-9%,10%,13µM*
Cc1nc2nc(NC(=O)C(C)(C)C)[nH]n2c(=O)c1Cc1ccccc1,10%,/,/,/,2%,2%
C[C@H](C[C@H](N)C(=O)O)C(=O)O,-7%,/,/,3%,-1%,-6%
O=S(=O)(NNc1ccc(Cl)nn1)c1ccc(F)cc1,-11%,-88*,21%,-2%,?,?
Cc1cccc(Oc2nc(CN3CCOCC3)nc3sc4c(c23)CCCC4)c1,4%,-104*,-47%,-3%,?,-16%
N#CC1=C2SCC(O)(c3ccccc3)N2C(=O)CC1c1ccccc1F (stereo not given),-12%,0,-25%[46.1 µM],-18%,-4%,?
CCC(C)Nc1nc(N)c([N+](=O)[O-])c(Nc2cc(OC)ccc2OC)n1 (stereo not given),18µM*[quencher],/,-33%,?,-11%,16µM*
O=c1[nH][nH]cc1C=Nc1ccccc1Cl,2%,/,16%,-6%,1%,-3%
CCC1=Nc2cc(C(=O)NCCc3ccc(OC)c(OC)c3)ccc2Sc2ccccc21,?,/,/,/,-6%,?
O=C(/C=C/c1cccc([N+](=O)[O-])c1)c1ccccc1,-8%,/,/,4%,10%,?
CCOc1cnn(-c2cc(Oc3ccc(C)cc3)ncn2)c(=O)c1Cl,-16%,-16,-13%[46.1 µM],7%,1%,-18%
SMILES,Tau fluor counter,PNC inhibitor,NPSR antag,JMJD2E inh,Tau fibril FP,Tau ThT inhib
NC(=O)c1cc[n+](CC(=O)c2ccc(NC(=O)c3ccccc3)cc2)cc1,-8%,/,6%,13µM*,-18%,?
Cc1ccc(NC(=O)/C(C#N)=C(\N)C(Cl)(Cl)Cl)nc1,-22%,/,-8%,?,?,25µM*
Cc1ccc2[nH]c3c(c2c1)CCC3=O,-13%,-10,9%[46.1 µM],?,2%,-23%
COc1ccc(-c2cc(-c3ccccc3)c(C#N)c(SCC(=O)Nc3ncc(C)s3)n2)cc1,-28%,31,-29%,?,28µM*,-9%
CCCCN(C)C1=CC2=CC(=C(C#N)C#N)CCC2CC1 (stereo not given),-18%,-83*,-34%,0%,7%,?
Cc1ccc(/C=C/c2onc(C)c2S(=O)(=O)N2CCC(C(=O)N3CCOc4ccc(C)cc43)CC2)cc1,-19%,/,/,/,1%,-8%
CCC(CC)C(=O)Nc1ccc2nc(SCC(=O)N3c4ccccc4CC3C)sc2c1 (stereo not given),-16%,/,/,/,-13%,2%
COc1ccccc1C1C2CCCCC2(O)CCN1CC(=O)Nc1ccccc1 (stereo not given),-9%,-104*,-21%[46.1 µM],-1%,-1%,-14%
CCOC(=O)c1oc2ccc(CNC(C)(C)C)c(Cl)c2c1C,0%,-119*,13%,?,-4%,-7%
COc1cc(O)ccc1/C=N/NC(=O)c1ccc([N+](=O)[O-])cc1,-4%,/,8%,39%,7%,?
COC(=O)c1c(-c2ccc(Cl)cc2)noc1N1CCN(c2cccc(C(F)(F)F)c2)CC1,-10%,/,/,/,-5%,?
Cc1ccc(S(=O)(=O)Nn2c(O)c(C=C3N=c4ccccc4=N3)sc2=S)cc1,?,/,?,10%,-3%,11µM*
COc1ccc(OC)c(C2C3CN(C(C)C)CC=C3C(C#N)=C(N)C2(C#N)C#N)c1 (stereo not given),-27%,-8,-18%[46.1 µM],?,?,?
COc1ccc2c(c1)-c1ccccc1S(=O)(=O)N2C(C)=O,-10%,-114*,-11%[46.1 µM],?,-9%,?
Cc1ccc(-n2nnnc2C(Cl)c2nnnn2-c2ccc(C)cc2)cc1,-17%,21,-21%,-2%,?,20µM*
CCOc1ccc(-c2[nH]ncc2Oc2ccccc2OCC)c(O)c1,14µM*[quencher],-6,?,-22%,-15%,?
Oc1ccccc1/C=N/c1c(-c2ccco2)nc2ccccn12,22µM*[quencher],-17,3%[46.1 µM],?,?,22µM*
CCOc1ccc(CCNC(=O)c2cnc3sc(N4CCCCC4)nn3c2=O)cc1,-11%,/,/,/,-6%,-12%

# Screening data: PubChem BioAssay, National Center for Advancing Translational Sciences (NCATS)
